# Values joined by “and” are separate entries in the source; they are usually repeats but may differ in a detail not shown here. Equal values may be shown once. This is part of a sample that, as a whole, favours compounds with a hit. Of some 79,000 tested, about 15% had one in any assay. A structure can be active in one record and inactive in another. Active and inactive are the calls of the source. Cut-off read from the data, not from the text of the source: active = growth inhibition above about 70%; inactive = the rest.
# Assay: NCI Yeast Anticancer Drug Screen. Data for the mlh1 rad18 strain (AID 175)
# Conditions: S. cerevisiae mlh1 rad18 strain growth inhibition; at 50.0 µM; stronger effect = higher value
# Procedure, shortened: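 Steps: expose repair-defective yeast to compound; measure growth; express inhibition against vehicle-treated controls.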
row,SMILES,growth inhibition
1,O=C1C(CN2CCCCC2)CCCC1CN1CCCCC1 (stereo not drawn),3.2% (inactive) and 10.4% (inactive)
2,NC(=O)c1cc(Br)cc(Br)c1O,79.6% (active)
3,CN(C)c1ccc(/C=C/c2ccc3ccccc3[n+]2C)cc1,98.3% (active)
4,C1=C(CN2CCCCC2)COc2ccccc21,76.7% (active)
5,O=C1Nc2ccccc2C1(O)C/C(=N/O)c1ccc2ccccc2c1 (stereo not drawn),66.5% (inactive)
6,CC(C)(S)C(N)C(=O)O (stereo not drawn),6.8% (inactive) and 9.35% (inactive) and 3.55% (inactive)
7,COC(=O)[C@@H](NS(=O)(=O)CC12CCC(CC1)C2(C)C)C(C)(C)C,58.6% (inactive)
8,CN(CCN1C(=O)c2cccc3cccc(c23)C1=O)CCN1C(=O)c2cccc3cccc(c23)C1=O,98.1% (active)
9,CN(C)CCCN=c1c2ccccc2n(O)c2cccc([N+](=O)[O-])c12,-31.7% (inactive)
10,O=C(/C=C/c1ccc(Cl)cc1)NC1C=Nc2ccc([N+](=O)[O-])cc2NC1=O (stereo not drawn),97.2% (active)
11,O=C(CC(=O)CC(O)(c1ccccc1)c1ccccc1)CC(=O)c1ccccc1,98% (active)
12,O=C(c1ccc(Cl)cc1)C(O)c1ccc(Cl)cc1 (stereo not drawn),62.3% (inactive)
13,COc1ccc2c(c1)C(Cc1ccc(Oc3ccc(CC4c5cc(OC)ccc5CC[N+]4(C)C)cc3)cc1)[N+](C)(C)CC2 (stereo not drawn),98.8% (active)
14,O=C(NO)c1cccnc1,16.4% (inactive)
15,Oc1c(Cl)c(Cl)c(Cl)c2ccccc12,96.7% (active)
16,CSC1SCC2C(=O)N(C)C(C(C)C)C(=O)OCC(NC(=O)c3cnc4ccccc4n3)C(=O)NC(C)C(=O)N(C)C1C(=O)N(C)C(C(C)C)C(=O)OCC(NC(=O)c1cnc3ccccc3n1)C(=O)NC(C)C(=O)N2C (stereo not drawn),99% (active) and 90.2% (active)
17,O=C(O)C1(Cc2ccccc2)Cc2cc3c(cc2C1)CCC3,84.8% (active)
18,CC1=C(C(=O)Nc2c(C)cccc2C)C(c2ccc3c(c2)OCO3)C(C(=O)Nc2c(C)cccc2C)=C(C)N1,82.7% (active)
19,COc1cc2c(c3c1/c(=N/N(C)C)c1ccccc1n3C)C=CC(C)(C)O2,44.8% (inactive)

row,SMILES,growth inhibition
1,CC(=O)Nc1nc(N)c2ncn(C3OC(C(O)CO)C(O)C3O)c2n1 (stereo not drawn),18.9% (inactive) and -12.4% (inactive)
2,CC(C)(Cc1nocc1C(C)(C)CC#N)c1cc(CC(C)(C)C2(C)OCCO2)no1,-9.8% (inactive)
3,CCOC(=O)c1c[nH]c2c(ccc3cccnc32)c1=O,37.7% (inactive) and 79.8% (active)
4,Cc1ncc(C[n+]2cccc(CCO)c2C)c(N)n1,72% (active) and 71.2% (active)
5,Clc1ccc2c(c1)[nH]c1c2nc2ccccn21,-14.4% (inactive) and 80.4% (active)
6,O=C(O)c1ccccc1C(=O)O,-5.8% (inactive) and 7% (inactive)
7,COC1/C=C/OC2(C)Oc3c(C)c(O)c4c(c3C2=O)C(=O)C=C(NC(=O)/C(C)=C\C=C\C(C)C2OC(C)(C)OC(C2C)C(C)C(OC(C)=O)C1C)C4=O (stereo not drawn),60.8% (inactive)
8,CCN(CC)CCCn1c2cc(=O)c(=O)cc-2[nH]c2cc(C)ccc21,40% (inactive)
9,O=[N+]([O-])c1ccc(N/N=C/CC(O)(C(F)(F)F)C(F)(F)F)c([N+](=O)[O-])c1,89.9% (active)
10,OCc1ccccc1C(c1ccccc1)c1ccccc1,84.1% (active)
11,COc1ccc2[nH]c3c(C)c4ccncc4c(C)c3c2c1,92.8% (active) and 99.4% (active)
12,CC(C)CCC[C@@H](C)[C@H]1CC[C@H]2[C@@H]3CC=C4N5CCCN=C5CC[C@]4(C)[C@H]3CC[C@]12C,97.9% (active)
13,CC(C)CCCC(C)C1CCC2C3CC=C4CC([n+]5cccc6ccccc65)CCC4(C)C3CCC12C (stereo not drawn),95.2% (active)
14,O=C1/C(=C/c2ccc(Cl)cc2)CNC/C1=C\c1ccc(Cl)cc1,81.2% (active) and 79.2% (active)
15,CCn1c2ccccc2c2ccc(N=Cc3ccc(N(C)C)cc3)cc21,47.5% (inactive)
16,O=C1NC(=O)c2cc([N+](=O)[O-])ccc21,11.3% (inactive) and -14.6% (inactive)
17,O=c1[nH]c(SCc2c(Cl)c(Cl)c(Cl)c(Cl)c2Cl)nc(=S)[nH]1,70.8% (active)
18,Cn1c2nc3ccccc3c-2cc2ccccc21,76.7% (active) and 72.6% (active)
19,O=Cc1cc(Br)ccc1O,97% (active) and 99% (active)

# From PubChem BioAssay (NCI)
